Drawing on PubChem BioAssay (Tox21), this text covers Potency and activity change, negative = inhibition for 40 compounds.

Results filed as inconclusive are left out. A call without a number means that no potency is given here. Unmarked numbers belong to inactive results. Active and inactive are the calls of the source. The call rests on the fitted dose curve.
Potency means the concentration at half of the fitted maximal effect.

Chain of Beta-2 adrenergic receptor (Homo sapiens) (P07550 whole entry, looked up): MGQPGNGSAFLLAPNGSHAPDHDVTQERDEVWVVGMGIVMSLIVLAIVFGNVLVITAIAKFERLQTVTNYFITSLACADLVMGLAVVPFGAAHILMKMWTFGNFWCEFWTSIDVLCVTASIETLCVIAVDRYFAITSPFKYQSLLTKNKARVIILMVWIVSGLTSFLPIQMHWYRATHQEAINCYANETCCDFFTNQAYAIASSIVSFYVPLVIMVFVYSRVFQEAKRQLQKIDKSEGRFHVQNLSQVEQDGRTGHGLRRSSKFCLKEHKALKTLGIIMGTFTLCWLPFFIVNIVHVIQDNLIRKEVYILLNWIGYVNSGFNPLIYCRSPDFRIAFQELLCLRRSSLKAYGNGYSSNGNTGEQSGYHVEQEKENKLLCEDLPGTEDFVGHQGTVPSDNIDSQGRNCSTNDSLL

The assay deals with Beta-2 adrenergic receptor (Homo sapiens) (UniProt P07550). In words: Adrenergic beta2 receptor (ADRB2) small molecule antagonists, cell-based qHTS assay (AID 1963592). Further: nearly all actives have a fitted effect of over 50% in size. Particulars: CHO-ADRB2 cells, isoproterenol-stimulated cAMP HTRF ratio, 0.5 h; series mostly up to 92.4 µM. From the text:
U.S. Tox21 Program National Center for Advancing Translational Sciences [NCATS] Division of Preclinical Innovation [DPI] U.S. Environmental Protection Agency [EPA] National Institutes of Environmental Health Sciences [NIEHS] National Toxicology Program [NTP] U.S. Food and Drug Administration [FDA] Tox21 Assay Overview: Beta adrenergic receptors (Beta-ARs) belong to the G-protein coupled receptor (GPCR) superfamily, includes three subtypes - beta1, beta2, and beta3. Beta1-AR is the predominant receptor subtype expressed in the heart, and beta2-AR is expressed in the kidney, lung, blood vessel and in the heart, and beta3 is found in the adipocytes. Beta1 and 2 ARs couple to Gs protein and elevate cyclic adenosine mono phosphate (cAMP), which activates protein kinase A and leads to the downstream signaling responsible for the physiological actions. Beta-AR agonists or antagonists are the most prescribed therapeutic agents for heart failure and asthma, and these were one of the first target receptors for the rational drug design. Tox21 10K compound library was screened using the cAMP-Gs dynamic assay (Cisbio Bioassays, Shelton, CT) to identify agonists/antagonists of the Gs-coupled human adrenergic, beta2 receptor (ADRB2) in the CHO-ADRB2 cell line (Codex BioSolutions, Inc. Gaithersburg, MD), which stably over-expresses ADRB2. The principle of cAMP-Gs dynamic assay is based on HTRF technology, which facilitates the fluorescence resonance energy transfer (FRET) between donor Europium cryptate and acceptor d2-labeled cAMP. The cAMP generated within cells competes with the red acceptor, d2-labled cAMP, for binding to the monoclonal anti-cAMP-cryptate (Europium donor). An increase in intracellular cAMP leads to the disruption of FRET signal, and the signal is inversely proportional to the cAMP concentration. Propranolol HCl (Sigma-Aldrich, St. Louis, MO) was used as a positive control in the screening.
Tox21 Assay Protocol Summary: CHO-ADRB2 cells were dispensed at 1,000/well in 4uL assay medium into white/solid 1536-well plates (Greiner Bio-One North America Inc., Monroe, NC) using a Multidrop Combi dispenser (ThermoFisher Scientific, Waltham, MA). The assay plates were incubated at 37C and 5% CO2 for an overnight (18-20hr). Then positive control and test compounds dissolved in DMSO were transferred to the assay plates at 23nL using a Pintool station (Wako, San Diego, CA). Following the compound and positive control transfer, 1uL agonist-stimulation mix containing 1nM Isoproterenol HCl, 100uM IBMX and 25uM Ro-20-1724 was added to each well of the assay plates using BioRAPTR Flying Reagent Dispenser (FRD, Beckman Coulter, Brea, CA). The assay plates were incubated at room temperature for 0.5hr. Then 2.5ul each d2-labled cAMP and anti-cAMP-cryptate solutions were added separately to each well of the assay plates using an FRD and the assay plates were incubated at room temperature for 1hr. The fluorescence signal was measured at two different wavelengths (665nm and 615nm) using an Envision plate reader (Perkin Elmer, Shelton, CT). Data were expressed as the ratio of 665 nm/615 nm.
(In general: qHTS replaces the single test concentration by a dilution series.)
Regarding `CC(C)c1c(CN(C)C(C)Cc2ccccc2)n(C)n(-c2ccccc2)c1=O` (stereo not given), the Potency result was “inactive”.

Regarding `Cc1cc(=O)[nH]o1`, the Potency entry was “inactive”.

For `O=C1C(Cl)C(CCl)CN1c1cccc(C(F)(F)F)c1` (stereo not given), the Potency entry is “inactive”.

As for `[Cl][Sn]([c]1ccccc1)([c]1ccccc1)[c]1ccccc1`, the activity change, negative = inhibition was 1.04% [at 19 µM].

For the compound `c1cc[n+]2c(c1)-c1cccc[n+]1CC2`, the Potency entry is “inactive”.

Regarding `O=[N+]([O-])C(Br)(CO)CO`, the Potency entry is “inactive”.

In the case of `CCCN(CCC)C(=O)Cc1c(-c2ccc(Cl)cc2)nc2ccc(Cl)cn12`, the Potency entry was “inactive”.

As to `CNC(=O)Oc1ccc(N(C)C)c(C)c1`, the Potency entry is “inactive”.

Take `COc1cccc2c1cc([N+](=O)[O-])c1c(C(=O)O)cc3c(c12)OCO3`: the Potency result was “inactive”.

As for `Cc1ccccc1OP(=O)(Oc1ccccc1C)Oc1ccccc1C`, the Potency result was “inactive”.

Consider `Clc1cccc2ccccc12`, for which the Potency result was “inactive”.

In the case of `CCCCCC[N+](=O)[O-]`, the Potency entry was “inactive”.

In the case of `CCOC(=O)COc1ccc(Cl)cc1Cl`, the Potency result is “inactive”.

As for `O=[N+]([O-])[O-].[Tl+]`, the Potency result was “inactive”.

`CCN1CCC2(CC1)COc1cc3c(cc12)N(C(=O)c1ccc(-c2ccc(-c4nnc(C)o4)cc2C)cc1)CC3`: the Potency result was “inactive”.

For `CCCCCCCCCCCCCC[P+](CCCCCC)(CCCCCC)CCCCCC` (tested in a mixture with another compound), the Potency result was “inactive”.

Consider `CCCCCCCCCC(=O)O[C@H]1CC[C@H]2[C@@H]3CCC4=CC(=O)CC[C@@H]4[C@H]3CC[C@]12C`, for which the Potency entry is “inactive”.

On to `C[C@@H]1CC[C@@]2(OC1)O[C@H]1[C@@H](O)[C@H]3[C@@H]4CC[C@H]5C[C@@H](O[C@@H]6O[C@H](CO)[C@H](O[C@@H]7O[C@H](CO)[C@@H](O)[C@H](O[C@@H]8OC[C@@H](O)[C@H](O)[C@H]8O)[C@H]7O[C@@H]7O[C@H](CO)[C@@H](O)[C@H](O[C@@H]8O[C@H](CO)[C@@H](O)[C@H](O)[C@H]8O)[C@H]7O)[C@H](O)[C@H]6O)[C@H](O)C[C@]5(C)[C@H]4CC[C@]3(C)[C@H]1[C@@H]2C`, for which the Potency is 64.9 µM (active).

Consider `NC(=O)C(Cl)(Cl)Cl`, for which the Potency entry is “inactive”.

`CC(C)(C)c1ccc(CCOc2ncnc3ccccc23)cc1`: the Potency entry was “inactive”.

`CCCCOP(=O)(O)OCCCC`: the Potency result is “inactive”.

`COP(=S)(OC)Oc1nc(Cl)c(Cl)cc1Cl`: the Potency result was “inactive”.

With `CCC1(c2ccccc2)C(=O)N=C(O)NC1=O` (stereo not given), the Potency entry is “inactive”.

In the case of `O=C(Nc1ccccc1)Nc1ccnc(Cl)c1`, the Potency result is “inactive”.

As for `COC12CC[C@@]3(C[C@@H]1C(C)(O)C(C)(C)C)[C@H]1Cc4ccc(O)c5c4[C@@]3(CCN1CC1CC1)[C@H]2O5` (stereo not given in full), the Potency entry is “inactive”.

For `OC(Cn1cncn1)(c1ccc(F)cc1)c1ccccc1F` (stereo not given), the Potency result was “inactive”.

Consider `O=C1CN=C(c2ccccc2)c2cc([N+](=O)[O-])ccc2N1`, for which the Potency entry is “inactive”.

As to `N#C/C=C/c1ccccc1`, the Potency entry was “inactive”.

Take `Cc1nc2ccccc2c(=O)n1-c1ccccc1Cl`: the Potency result was “inactive”.

As to `CCN(CC)c1nc(C)cc(OP(=S)(OC)OC)n1`, the Potency entry was “inactive”.

For `CNC(=O)Oc1cc(C)c(N(C)C)c(C)c1`, the Potency result is “inactive”.

As to `CN(C)CCc1c[nH]c2ccccc12`, the Potency entry is “inactive”.

As to `[O-][Cl+3]([O-])([O-])O`, the Potency result was “inactive”.

Consider `N#CC(C#N)=NNc1cccc(Cl)c1`, for which the Potency entry was “inactive”.

In the case of `COP(=O)(OC)SCn1c(=O)oc2cc(Cl)cnc21`, the Potency result was “inactive”.

As to `CCCCC(CC)COC(=O)OOC(C)(C)C` (stereo not given), the Potency entry was “inactive”.

Take `O=C(O)c1c(Cl)ccc2cc(Cl)cnc12`: the Potency result is “inactive”.

With `O=[N+]([O-])c1ccccc1CCl`, the Potency result was “inactive”.

For the compound `CCCN`, the Potency entry is “inactive”.

Consider `Cc1cnc2c(C(=O)O)c(Cl)ccc2c1`, for which the Potency result was “inactive”.
